# Experimental data reported in PubChem BioAssay.
# Values joined by “and” are separate entries in the source; they are usually repeats but may differ in a detail not shown here. Equal values may be shown once. Results filed as inconclusive are left out. Active and inactive are the calls of the source. Unless noted, no stated cut-off is given here; in the data, active means inhibition above about 80%; inactive means the rest.
# Tests used:
# [1] = ICB984 medulloblastoma cell growth inhibition, synergistic combos for chromothripsis tumors, cisplatin or BGB combos (AID 1671451; call rule not given here;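 further: cells exposed for 96 hours before readout; 0% = vehicle DMSO and 100% = killing by high DMSO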); settings: ICB984 medulloblastoma cells, drug combinations, stronger effect = higher value
# [2] = HTB85 osteosarcoma cell growth inhibition, synergistic combos for chromothripsis tumors, BGB or cisplatin IC20 combos (AID 1671453); settings: HTB85 osteosarcoma cells, drug combinations, stronger effect = higher value;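 further: cells exposed for 96 hours before readout; 0% = vehicle DMSO and 100% = high DMSO killing control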
# [3] = MDA-MB-436 breast carcinoma cell growth inhibition, synergistic combos for chromothripsis tumors, BGB or cisplatin combos (AID 1671458; call rule not given here;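 further: cells exposed for 96 hours; 0% = vehicle DMSO and 100% = killing by high DMSO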); settings: MDA-MB-436 breast carcinoma growth inhibition, drug combinations, stronger effect = higher value
# [4] = growth inhibition of BT084 medulloblastoma cells, cell-based, ICGC_MB145, cisplatin and BGB IC40 combos (AID 1671461); settings: drug combinations, stronger effect = higher value;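 further: cells exposed to drugs for 96 hours; 0% = vehicle DMSO and 100% = high DMSO full killing control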
# [5] = growth inhibition of RCMB18 medulloblastoma cells, cell-based, cisplatin and BGB IC40 combos (AID 1671462); settings: stronger effect = higher value;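 further: cells exposed to compound for four days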
# [6] = growth inhibition of DIPG glioma cells, dose response, cell-based, SU-DIPG-XVII, MIPE5.0, CellTiter-Glo, qHTS (AID 1347060; cut-off not given, nearly all actives have AC50 up to about 26 µM;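 on AC50: cells exposed to compound for 48 hours before viability readout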); settings: SU-DIPG-XVII viability, CellTiter-Glo ATP luminescence
# [7] = growth inhibition of DIPG glioma cells, dose response, cell-based, SU-DIPG-XIII, MIPE4.0, CellTiter-Glo, qHTS (AID 1347061; cut-off not given, nearly all actives have AC50 up to about 37 µM;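 further: cells exposed to compound for 48 hours before readout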); settings: SU-DIPG-XIII viability, CellTiter-Glo ATP luminescence
# [8] = growth inhibition of DIPG glioma cells, dose response, cell-based, JHH-DIPG-1, MIPE4.0, CellTiter-Glo, qHTS (AID 1347062; cut-off not given, nearly all actives have AC50 up to about 27 µM;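 further: cells exposed to compound for two days before readout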); settings: JHH-DIPG-1 viability, CellTiter-Glo ATP luminescence
# [9] = growth inhibition of DIPG glioma cells, dose response, cell-based, SU-DIPG-IV, MIPE4.0, CellTiter-Glo, qHTS (AID 1347063; cut-off not given, nearly all actives have AC50 up to about 30 µM;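 further: compound exposure lasted 48 hours before the viability readout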); settings: SU-DIPG-IV viability, CellTiter-Glo ATP luminescence
# [10] = JHH-DIPG-1 glioma cell viability, MIPE5.0 library, CellTiter-Glo luminescence, qHTS (AID 1347067; cut-off not given, nearly all actives have AC50 up to about 26 µM;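 further: cells exposed to compound for 48 hours before readout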); settings: JHH-DIPG-1 glioma viability, CellTiter-Glo ATP luminescence
# [11] = SU-DIPG-XXV glioma cell viability, MIPE5.0 library, qHTS (AID 1347068; cut-off not given, nearly all actives have IC50 up to about 30 µM)
# [12] = sensitizers of A549 cells to miR-34 induction, primary screen, imaging, A549 dox-inducible miR-34, nuclei and caspase counts (AID 1347080;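 active means compounds whose cell count with miR-34 switched on is under 0.7 times the count with it off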); settings: A549 miR-34 inducible, Hoechst nuclei count, 48 h
# [13] = survival rescue of mitochondrial mutant cells in low glucose, primary screen, MELAS cybrids, Rieske KO mouse fibroblasts, CellTiter-Glo (AID 1508586;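 active means mean z-score across replicates of 1.96 or higher in either the MELAS or the Rieske mutant cell line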;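 further: z relative to plate mean and SD of compound and empty wells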)
# [14] = LFS_MB_P medulloblastoma growth inhibition, cell-based, chromothripsis tumors, cisplatin or BGB combos (AID 1671449); settings: LFS_MB_P medulloblastoma cells;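 further: cells exposed for 96 hours; 0% = vehicle DMSO and 100% = killing by high DMSO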
# [15] = HDN33 neuroblastoma growth inhibition, cell-based, chromothripsis tumors, cisplatin or BGB combos (AID 1671450); settings: HDN33 neuroblastoma cells, stronger effect = higher value;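 further: cells exposed to compound for four days; 0% = vehicle DMSO and 100% = cell killing by high DMSO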
# [16] = SU-DIPG-VI glioma cell viability, MIPE4.0 library, CellTiter-Glo luminescence, qHTS (AID 1347066; cut-off not given, nearly all actives have AC50 up to about 30 µM;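 further: cells exposed to compound for 48 hours before readout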); settings: CellTiter-Glo ATP luminescence
# [17] = measured here: 5 uM single agent, at 5 µM
# [18] = measured here: with BGB IC20, at 0.5 µM
# [19] = measured here: with BGB IC20, at 5 µM
# [20] = measured here: with cisplatin IC20, at 0.5 µM
# [21] = measured here: with cisplatin IC20, at 5 µM
# [22] = measured here: BGB combination, at 0.5 µM
# [23] = measured here: BGB combination, at 5 µM
# [24] = measured here: cisplatin combination, at 0.5 µM
# [25] = measured here: cisplatin combination, at 5 µM
# [26] = cisplatin combination, at 0.5 µM
# [27] = measured here: BGB IC40 combination 0.05 uM, at 0.05 µM
# [28] = measured here: BGB IC40 combination, at 0.05 µM
# [29] = measured here: combination with cisplatin, at 0.5 µM
compound,measurement,setting,value
COc1ccc(-c2nc(N3CCOCC3)c3sc(CN(C)c4ncc(C(=O)NO)cn4)cc3n2)cn1,inhibition,"[1]; cisplatin combo, at 0.05 µM",101%
same,inhibition,"[1]; cisplatin combo, at 0.5 µM",10.9% and -33%
same,inhibition,"[1]; cisplatin combo, at 5 µM",21.2% and -18.3%
same,inhibition,[1]; [17],1.99% and 3.43%
same,inhibition,[2]; at 0.5 µM,99.5% (active) and 95.4% (active)
same,inhibition,[2]; [18],99.5% and 93.3%
same,inhibition,[2]; [19],99.8% and 99.9%
same,inhibition,[2]; [20],99.9%
same,inhibition,[2]; [21],100% and 99.9%
same,inhibition,"[2]; single agent, at 5 µM",99.9%
same,inhibition,[3]; at 0.5 µM,55.1% (inactive) and 39.3% (inactive)
same,inhibition,[3]; [22],45.2% and 33.3%
same,inhibition,[3]; [23],89.9% and 80.2%
same,inhibition,[3]; [24],50.8% and 33.9%
same,inhibition,[3]; [25],91.2% and 86.1%
same,inhibition,[4]; at 0.5 µM,84.3% (active) and 90.7% (active)
same,inhibition,[4]; [26],99.6% and 101%
same,inhibition,"[4]; cisplatin combination, at 5 µM",102% and 106%
same,inhibition,[4]; [27],55.4% and 3.88%
same,inhibition,"[4]; single agent, at 5 µM",109% and 106%
same,inhibition,[5]; at 0.5 µM,90.3% (active) and 89.8% (active)
same,inhibition,"[5]; cisplatin combo, at 5 µM",97.3% and 101%
same,inhibition,[5]; [28],42.1% and 41.3%
same,inhibition,[5]; [29],91.8% and 91.3%
same,inhibition,"[5]; single agent, at 5 µM",98.7% and 99.3%
CN1CCc2c(c3ccccc3n2Cc2ccc(C(=O)NO)cc2)C1,AC50,[6],23.5 µM (active)
same,outcome,[7],inactive
same,AC50,[8],23.5 µM (active)
same,AC50,[9],20.9 µM (active)
same,AC50,[10],20.9 µM (active)
same,outcome,[11],inactive
same,fold change,"[12]; stronger effect = lower value, cell number ratio, induced over uninduced",0.909 (inactive) and 0.928 (inactive)
same,fold change,[12]; measured here: relative caspase fold change +Dox/-Dox,0.692 and 0.727
same,cell count,"[12]; measured here: total cells with miR-34 induction, stronger effect = lower value",8690 and 9370
same,cell count,[12]; measured here: total cells without miR-34 induction,9560 and 10100
same,z-score,"[13]; MELAS cybrid survival, CellTiter-Glo 48 h, stronger effect = higher value",-0.421 (inactive) and -0.386 (inactive)
same,z-score,"[13]; Rieske KO mouse fibroblast survival, CellTiter-Glo 72 h",1.15 and -0.701
same,inhibition,"[14]; at 0.5 µM, stronger effect = higher value",-24.1% (inactive) and -14.7% (inactive)
same,inhibition,"[14]; measured here: combination with BGB IC20, at 0.005 µM",-28.6% and -21.3%
same,inhibition,"[14]; measured here: combination with BGB IC40, at 0.005 µM",-40.9% and -27%
same,inhibition,"[14]; measured here: combination with BGB IC40, at 0.05 µM",-19.2% and -45.3%
same,inhibition,"[14]; measured here: combination with cisplatin, at 0.5 µM, stronger effect = higher value",-23.9% and 9.39%
same,inhibition,"[14]; measured here: combination with cisplatin, at 5 µM, stronger effect = higher value",-11.8% and 7.46%
same,inhibition,"[15]; BGB combo, at 5 µM",2.45% and 27.4%
same,inhibition,[15]; at 0.5 µM,4.53% (inactive) and -0.32% (inactive)
same,inhibition,"[15]; cisplatin combo, at 5 µM",19.6% and 28.9%
same,inhibition,"[15]; measured here: with BGB IC20 combination, at 0.5 µM",-5.55% and 4.06%
same,inhibition,"[15]; measured here: with cisplatin IC20 combination, at 0.5 µM",15% and 5.2%
same,inhibition,"[15]; single agent, at 5 µM",25.9% and 54.8%
same,inhibition,"[1]; BGB IC20 combo, at 0.005 µM",22.3% and -11.7%
same,inhibition,"[1]; BGB IC40 combo, at 0.005 µM",-10.2% and -27.7%
same,inhibition,"[1]; BGB IC40 combo, at 0.05 µM",-9.66% and -9.28%
same,inhibition,[1]; at 0.5 µM,-11.2% (inactive) and -22.9% (inactive)
same,inhibition,"[1]; cisplatin combo, at 0.05 µM",-15.3% and -13.2%
same,inhibition,"[1]; cisplatin combo, at 0.5 µM",-16.4% and -10.9%
same,inhibition,"[1]; cisplatin combo, at 5 µM",-14% and -10.1%
same,inhibition,[1]; [17],-11.5% and -12.4%
same,inhibition,[2]; at 0.5 µM,0.33% (inactive) and -0.18% (inactive)
same,inhibition,[2]; [18],0.483% and -9.65%
same,inhibition,[2]; [19],26.3% and 10.4%
same,inhibition,[2]; [20],-3.56% and 12.2%
same,inhibition,[2]; [21],24.2% and 27.5%
same,inhibition,"[2]; single agent, at 5 µM",18.4% and 13.9%
same,inhibition,[3]; at 0.5 µM,-13.8% (inactive) and -2.54% (inactive)
same,inhibition,[3]; [22],-10.6% and -7.29%
same,inhibition,[3]; [23],-5.66% and 0.993%
same,inhibition,[3]; [24],-25.1% and 2.46%
same,inhibition,[3]; [25],-15.3% and 18.8%
same,inhibition,[4]; at 0.5 µM,2.15% (inactive) and 0.779% (inactive)
same,inhibition,[4]; [26],8.01% and -20.4%
same,inhibition,"[4]; cisplatin combination, at 5 µM",-145% and 19.9%
same,inhibition,[4]; [27],-20.5% and 21.4%
same,inhibition,"[4]; single agent, at 5 µM",2.48% and 3.3%
same,inhibition,[5]; at 0.5 µM,-9.94% (inactive) and 3.3% (inactive)
same,inhibition,"[5]; cisplatin combo, at 5 µM",1.27% and 18.1%
same,inhibition,[5]; [28],-31.8% and 8.24%
same,inhibition,[5]; [29],-21.5% and 43%
same,inhibition,"[5]; single agent, at 5 µM",12.1% and 14.4%
COc1cc2c(cc1-c1c(C)noc1C)ncc1[nH]c(=O)n([C@H](C)c3ccccn3)c12,outcome,[6],inactive
same,AC50,[7],10.5 µM (active)
same,AC50,[8],23.5 µM (active)
same,AC50,[9],13.2 µM (active)
same,AC50,[16],4.18 µM (active)
same,outcome,[10],inactive
same,outcome,[11],inactive
